According to PubChem BioAssay AID1063 (University of Pittsburgh Molecular Library Screening Center, 2008):
Among all 200,000 compounds or so, about 18,000 (9%) were called active. Only a selection was taken, and actives are over-represented in it overall. Unmarked numbers belong to inactive results. No stated cut-off is given here; in the data, active means inhibition above about 50%; inactive means the rest.

Experiment: antileishmanial activity against promastigotes – primary screen (AID 1063);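 further: promastigotes grown with compound for 44 hours at 28 °C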
Conditions: Leishmania major promastigotes, resazurin fluorescence viability; at 10 µM; stronger effect = higher value

Structure (SMILES) | inhibition
C=CCNc1nnc(C)c2ccccc12 | 8%
COc1ccc(-c2nn(C)c(=O)c3ccccc23)cc1NC(=O)COc1ccccc1 | 8.76%
COCCNC(=S)N(Cc1cccnc1)Cc1ccc(OC)c(OC)c1 | 1.16%
Cn1cc(CN2CCCC(CO)C2)c(-c2ccc(Oc3ccccc3)cc2)n1 (stereo not drawn) | 88.6% (active)
NS(=O)(=O)c1ccc(NC(=O)COC(=O)CCc2c[nH]c3ccccc23)cc1 | -4.64%
O=C(CN1C(=O)NC2(CCCC2)C1=O)NCC1CCCO1 (stereo not drawn) | -4.12%
CNS(=O)(=O)c1ccc(N2CCCC2=O)c([N+](=O)[O-])c1 | -4.3%
Cc1ccc(S(=O)(=O)c2ccc(Cl)cc2)cc1S(=O)(=O)NC(C(=O)O)C(C)C (stereo not drawn) | 50.9% (active)
COc1cc([N+](=O)[O-])ccc1NC(=O)CN1CCCC1 | -4.3%
c1ccc(-c2cc(-c3nnc4sc(-c5ccccn5)nn34)[nH]n2)cc1 | 84.6% (active)
Oc1cccc2ccc(/C=C/c3ccc(Br)s3)nc12 | -3.7%
CC1(C)C(c2cccs2)=[N+]([O-])C2(CCCCC2=O)N1O (stereo not drawn) | -6.22%
CN(C)C=NC(=O)c1cccn1-c1ncc(C(F)(F)F)cc1Cl | -3.59%
O=C(CSCc1ccc(Cl)cc1)N1CCN(Cc2ccc3c(c2)OCO3)CC1 | 90.7% (active)
COc1ccc(N2C(=O)/C(=C\c3ccco3)N=C2SCC(N)=O)cc1Cl | 51.5% (active)
CC(C(=O)O)n1cnc2sc3c(c2c1=O)CCCC3 (stereo not drawn) | -4.65%
CNC(=O)c1ccsc1NC(=O)c1ccc(S(=O)(=O)N2CCc3ccccc32)cc1 | 89.2% (active)
Cc1ccc(-c2cc(C(F)(F)F)n3nc(C(=O)N4CCCC4)cc3n2)cc1 | 2.83%
COc1ccccc1OCc1ccc(C(=O)N2CCN(C)CC2)o1 | -7.4%
CN(C)/C=C/C(=O)c1cnc2sccn2c1=O | -6.23%
O=C(Nc1nc2ccc([N+](=O)[O-])cc2s1)c1ccc(S(=O)(=O)N2CCCc3ccccc32)cc1 | 100% (active)
O=C1CSC(c2ccccc2)N1c1nc(-c2ccc(Cl)cc2Cl)cs1 (stereo not drawn) | -6.37%
OC(COc1ccc2c(c1)CCC2)CN1CCN(c2cccc(Cl)c2)CC1 (stereo not drawn) | 98.7% (active)
CC(C)(C)NC(=O)NC(=O)CN1CCC(Cc2ccccc2)CC1 | -1.19%

Structure (SMILES) | inhibition
Cc1ccc(C)c(N(CC(=O)NCc2ccco2)C(=O)CCC(=O)Nc2ccccn2)c1 | 53.3% (active)
Cc1ccnc(NC(=O)CCCOc2ccccc2)c1 | -3.55%
CCN(CC)S(=O)(=O)c1cc([N+](=O)[O-])ccc1NNC(=O)Nc1ccccc1 | 31.2%
O=C(CNCc1ccc(Cl)cc1)Nc1cccc(C(=O)O)c1 | 1.28%
CSc1ncnc2sc(C)c(C)c12 | -8.93%
N#Cc1c(NC(=O)C2CC(Cl)=CCC2C(=O)O)sc2c1CCCCC2 (stereo not drawn) | -8.36%
CC(C)Nc1nnc(SCC(=O)/C=C2\N(C)c3ccccc3C2(C)C)s1 | 2.98%
Clc1ccccc1-c1cc(COc2ccc3ccccc3c2)no1 | -8.15%
CCOC(=O)C1=C(N)N(c2ccc(C)cc2)C2=C(C(=O)CCC2)C1c1cccs1 (stereo not drawn) | 92.3% (active)
O=C(COC(=O)C12CC3CC(CC(O)(C3)C1)C2)NC12CC3CC(CC(C3)C1)C2 | 17.4%
C=CCN(c1ccc(C(N)=O)cc1)S(C)(=O)=O | -6.04%
O=C(NC(Nc1nc2ccc([N+](=O)[O-])cc2s1)(C(F)(F)F)C(F)(F)F)c1ccccc1 | 100% (active)
Cc1ccc2nc(C)cc(N/N=C/c3ccc(F)cc3)c2c1 | 7.72%
COc1cc(C2C(C(=O)Nc3ccccc3OC)=C(C)Nc3ncnn32)ccc1O (stereo not drawn) | -3.99%
O=C(N/N=C/c1ccc2c(c1)OCO2)c1ccc(Cn2cc([N+](=O)[O-])cn2)o1 | 87% (active)
COc1ccc(/C=C/CN2CCN(Cc3ccc(C)cc3)C(CCO)C2)cc1 (stereo not drawn) | 67.4% (active)
COCCCNC(=O)Cn1c(=O)n(Cc2ccccc2Cl)c(=O)c2cc(OC)c(OC)cc21 | -3.45%
O=C(CCc1ccccc1)NNC(=O)c1ccc(Br)cc1 | -3.53%
CC(CCc1ccccc1)NCC(O)c1cccc([N+](=O)[O-])c1 (stereo not drawn) | 59.5% (active)
CC(NC(=O)Nc1ccc2c(c1)OCO2)c1ccncc1 (stereo not drawn) | -3.06%
CCCSC(=S)NC1CCS(=O)(=O)C1 (stereo not drawn) | 100% (active)
CCCOc1ccc(C2C(C(=O)c3ccc(C)o3)=C(O)C(=O)N2CCCn2ccnc2)cc1 (stereo not drawn) | -8.78%
O=C(NCc1nnc(SCC(=O)N2CCC(Cc3ccccc3)CC2)o1)c1ccco1 | 25%
S=C(NCCc1ccccc1)NCc1ccccc1Cl | -3.26%

Structure (SMILES) | inhibition
COc1cc(NC(=S)N2CCCC(C)C2)cc(OC)c1OC (stereo not drawn) | 4.64%
CN1CCN(C(=O)/C(=C\c2ccc3c(c2)OCO3)NC(=O)c2cccs2)CC1 | -8.78%
C=CCc1cccc2cc(C(=O)Nc3ccc(NC(C)=O)cc3)c(=O)oc12 | -6.83%
COc1ccc(CNC(=O)C2CCN(S(C)(=O)=O)CC2)cc1 | 7.6%
Cc1nc(Nc2ccc(S(=O)(=O)N3CCCC3)cc2)c2nnn(Cc3ccccc3)c2n1 | 0.17%
CC(=O)c1ccc(N=C2SCCCN2C(=O)C2CCCCC2)cc1 | 85.8% (active)
CCS(=O)(=O)N1Cc2ccccc2CC1C(=O)Nc1nc2ccc(F)cc2s1 (stereo not drawn) | 19.1%
CCCCc1nc(NCc2ccccc2)c(C#N)c2c1CCCC2 | 40.6%
Cc1cc([N+](=O)[O-])nn1Cc1ccc(F)cc1 | 10.1%
CCC(CC)C(=O)N1CCN(c2cccc(C)c2C)CC1 | -3.72%
CN(C)c1ccc(NC(=O)CSc2n[nH]c(-c3ccco3)n2)cc1 | 47%
Cn1c(SCC(=O)NC2CCCCC2)nnc1-c1ccc(N)cc1 | -1.08%
O=C(Cc1ccc(Cl)c(Cl)c1)Nc1ccc(SC(F)F)cc1 | 4.28%
Cc1ccc(OCCCn2c(=O)oc3ccccc32)cc1 | -3.5%
O=C(O)CC/C(=N\NC(=O)c1ccc(F)cc1)c1ccc(Br)cc1 | -8.88%
CCOc1cc(NC(=S)NCc2ccco2)c(OCC)cc1NC(=O)c1ccco1 | -3.82%
O=C(/C=C/c1ccco1)Nc1cccc(-c2nc3ccccc3[nH]2)c1 | 28.8%
CCCNC(=O)c1ccccc1NC(=O)CSCc1ccc(OC)cc1 | 9.43%
CCc1ccc(CN(C)Cc2nc(Cc3ccccc3)no2)nc1 | 14%
CCOC(=O)c1sc(NC(=O)CCN2CCOCC2)c(C(=O)OCC)c1C | 7.86%
CCOc1ccc(OCC)c(NC(=O)C2CCN(S(=O)(=O)c3c(C)noc3C)CC2)c1 | 26.8%
Cc1ccc2cc(C#N)c(NCCNC(=S)NCCCN3CCOCC3)nc2c1 | 1.99%
Nc1cccc(-c2cc(-c3ccccc3)nc(-c3cccc(N)c3)n2)c1 | 64% (active)
Cc1nc(SCc2ccc(F)cc2)c([N+](=O)[O-])[nH]1 | -7.82%

Structure (SMILES) | inhibition
COc1ccc(Sc2nc(-c3ccccc3)ncc2OC)cc1 | -4.44%
COc1ccc(C)cc1NC(=O)NCc1ccccn1 | -9.22%
S=C(NCC1CCCO1)N1CCN(c2ccc(Cl)c(Cl)c2)CC1 (stereo not drawn) | 17.8%
COc1cc(/C=N/O)ccc1OCc1ccc([N+](=O)[O-])cc1 | 51.5% (active)
C/C(=N\OCC(=O)Nc1ccc(Br)cc1)c1cccs1 | -1.5%
Cc1ccc(Oc2cc(NC(=O)CCCn3nc(C)c([N+](=O)[O-])c3C)cc([N+](=O)[O-])c2)cc1 | 98.4% (active)
CSc1ncccc1C(=O)OCc1ccc(Br)cc1 | -1.11%
Cc1c(Cl)cccc1NC(=O)CSc1ccc(-c2cccnc2)nn1 | 10.9%
Cc1ccccc1N/C(SCc1ccc(Cl)cc1)=C(/C#N)C(N)=O | 25.8%
O=C(Nc1ccc(Cl)cc1)C1c2cccc[n+]2CC(=O)N1Cc1ccc2c(c1)OCO2 (stereo not drawn) | -2.66%
O=C(CCc1ccccc1)NCc1cccnc1 | -1.64%
O=C(NCCN1CCN(Cc2ccccc2)CC1)c1cc2c(=O)[nH]c3ccccc3c2s1 | 101% (active)
COCC(C)NC(=O)c1ccc(Cl)c(Cl)c1 (stereo not drawn) | -3.5%
CC(NC(=O)COC(=O)c1cc(=O)[nH]c2ccccc12)c1ccccc1 (stereo not drawn) | -4.71%
Cc1nn(Cc2ccc(Cl)cc2)c(Cl)c1/C=N/NC(=O)CNc1ccccc1F | 8.05%
O=[N+]([O-])c1ccc(N2CCN(S(=O)(=O)c3ccc4ccccc4c3)CC2)cc1NCc1ccco1 | -0.79%
CCN1CCN(CCCCOc2ccccc2F)CC1 | 47.3%
O=C(Nc1ccc(F)c([N+](=O)[O-])c1)C1CC(=O)N(Cc2ccccc2)C1 (stereo not drawn) | 8.12%
Cc1nnc(NC(=O)/C=C/c2ccco2)s1 | 21.5%
O=C(NCCc1c[nH]c2ccccc12)c1cc2ccccc2oc1=O | 1.33%
COc1ccccc1N1CCN(c2ccc([N+](=O)[O-])nc2)CC1 | -10.8%
